Measured values taken from PubChem BioAssay (NCATS).
Records with an inconclusive call do not appear. Where a call stands in place of a potency, no number is given. The source made the active and inactive calls. Unless noted, calls follow the shape of the dose curve; as a rule, active = well fitted curve in the direction sought with a large enough effect; inconclusive = small, poorly fitted or top-dose-only effect, or another doubt; inactive = no such curve, though single readings can be large; an effect the other way counts as inactive or inconclusive.

Assays:
[1] = Cell Viability - H-4-II-E (AID 543); also: nearly all actives have a fitted effect of over 35% in size
How it was run: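 Luminescent ATP signal (CellTiter-Glo) served as the viability read-out, with cytotoxicity seen as a concentration-dependent ATP drop. Cells were treated for 40 hours in complete medium. AC50 values derive from Hill-equation modelling.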

[2] = Cell Viability - SH-SY5Y (AID 544); details: SH-SY5Y neuroblastoma cell viability; viability change, negative = cytotoxic: at 92.2 µM (top of the series); also: nearly all actives have a fitted effect of over 55% in size
How it was run: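 Luminescent ATP read-out (CellTiter-Glo) measures loss of viable SH-SY5Y neuroblastoma cells after 40 hr compound exposure at 37 °C. AC50 values derive from standard Hill modelling of qHTS concentration-response data.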

[3] = Cellular Toxicity (caspase-3) SHSY5Y (AID 657)
How it was run: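 qHTS, SH-SY5Y, 1500 cells/well, 5 h pre-incubation 37 °C; compound 16 h 37 °C; Caspase-Glo 3/7 1 h RT; luminescence. Norm.: DMSO = 0, 10 uM staurosporine = 100%. Hill fit → AC50.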

[4] = Cell Viability - LYMP2-001 (AID 921);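 also: cells exposed to compound for 24 h at 37 °C; nearly all actives have a fitted effect of over 70% in size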
How it was run: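 Steps: seed 2500 lymphoblastoid cells/well; 5 hr, 37 C; add compound; 24 hr, 37 C; CellTiter-Glo reagent, 30 min room temperature; read luminescence. Concentration-response modeled by Hill equation for AC50.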

[5] = MultiTox-Fluor Cytotoxicity Assay - LYMP1-003 - Live Cells (AID 962);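 also: cytotoxic hits lower the live-cell protease signal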
How it was run: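 qHTS, 1536-well; 2500 cells/well LYMP1-003; 5 hr 37 C settle; cpd 16 hr 37 C; MultiTox-Fluor reagent 60 min RT; live-cell protease fluor. 405/510; Hill-fit AC50; tetraoctylammonium bromide pos. ctrl.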

[6] = Cell Viability - LYMP2-004 (AID 966); also: nearly all actives have a fitted effect of over 65% in size
How it was run: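 Cells seeded 2500/well, rested 5 hr at 37 C, dosed across a concentration series, incubated 24 hr at 37 C, then CellTiter-Glo added for 30 min at room temperature and luminescence read. Hill fitting gave AC50.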

[7] = Cell Viability - LYMP2-005 (AID 967);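 also: cells exposed to compound for 24 h at 37 °C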
How it was run: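 Acute cytotoxicity is scored as a concentration-dependent drop in intracellular ATP in human lymphoblastoid LYMP2-005 cells after 24 h compound treatment. ATP is quantified by luciferase luminescence, and AC50 is derived by Hill-equation modelling.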

[8] = Cell Viability - LYMP2-013 (AID 970);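 also: cells exposed to compound for 24 h at 37 °C; nearly all actives have a fitted effect of over 55% in size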
How it was run: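 qHTS; 2500 lymphoblastoid cells/well; 5 hr 37 C settle; cpd 24 hr 37 C; CellTiter-Glo, 30 min RT; luminescence. AC50 = Hill fit.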

[9] = Cell Viability - LYMP2-025 (AID 976);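 also: cells exposed to compound for 24 h at 37 °C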
How it was run: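 Seed 2500 LYMP2-025 cells/well; 5 hr at 37 C; add compound; 24 hr at 37 C; add CellTiter-Glo; 30 min RT; read luminescence. AC50 from Hill-modelled concentration-response.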

[10] = Cell Viability - LYMP2-007 (AID 979);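 also: cells exposed to compound for 24 h before reading; nearly all actives have a fitted effect of over 60% in size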; also: potency is read from the fitted curve at half-maximal effect
How it was run: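 Luminescent ATP signal (CellTiter-Glo) serves as the viability read-out after 24 hr compound treatment of lymphoblastoid cells in complete medium at 37 C. Concentration-response data were fitted to the Hill equation to give AC50 values.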

[11] = Cell Viability - LYMP2-012 (AID 982);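 also: cellular ATP by luciferase luminescence where a drop means cytotoxicity; cells exposed to compound for one day before reading; nearly all actives have a fitted effect of over 55% in size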
[12] = Cell Viability - LYMP2-018 (AID 985);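 also: compound exposure lasted 24 hr at 37 °C; nearly all actives have a fitted effect of over 50% in size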
How it was run: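 Luminescent ATP signal (CellTiter-Glo, read after 30 min at room temperature) reports viable cells after 24 hr compound treatment at 37 C. Concentration-response data were fitted to the standard Hill equation for AC50.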

[13] = Cell Viability - LYMP2-026 (AID 989);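 also: cells exposed to compound for 24 h at 37 °C; nearly all actives have a fitted effect of over 50% in size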
How it was run: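 Luminescent ATP signal (CellTiter-Glo, 30 min room temperature) measures viable lymphoblastoid cells after 24 hr compound treatment at 37 C. Decreased ATP reflects acute toxicity; AC50 values come from Hill-equation modeling.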

[14] = Cell Viability - LYMP1-002 - Assay at 40 hr (AID 994); also: nearly all actives have a fitted effect of over 60% in size
How it was run: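 Luminescent ATP signal served as the viability readout, with decreases taken as toxicity. Cells were treated with compounds across a concentration range for 40 hours at 37 C, and AC50 values came from standard Hill modeling.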

[15] = qHTS assay for small molecule agonists of retinoid X receptor alpha signaling (AID 588544; calls by dose curve); details: HEK293T RXRa-UAS-bla, beta-lactamase reporter, 18 h; 530 nm emission
[16] = biological target: Retinoic acid receptor RXR-alpha (Homo sapiens) (UniProt P19793); test: as above
[17] = qHTS assay for small molecule antagonists of retinoid X receptor alpha signaling (AID 588546; active = well fitted inhibition curve with a large enough effect in the signal ratio, with a control signal flat, not every such curve was filed as active; the % refers to the signal ratio;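 also: cells stimulated with 9-cis-retinoic acid as agonist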); details: HEK293T RXRa-UAS-bla, beta-lactamase ratio, antagonist mode; measured here: W530 green channel, cytotoxicity proxy
How it was run: (§1)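 Beta-lactamase reporter inhibition, read as CCF4 fluorescence ratio (ex 405, em 460/530 nm) after 2 h at RT. HEK293T UAS-bla cells, 2500/well, were stimulated with 9-cis-RA at 500 or 100 nM final alongside test compound for 18 h at 37 C.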

[18] = biological target: Retinoic acid receptor RXR-alpha (Homo sapiens) (UniProt P19793); test: as above; details: HEK293T RXRa-UAS-bla, beta-lactamase ratio, antagonist mode
How it was run: as §1

[19] = qHTS assay for small molecule agonists of the antioxidant response element (ARE) signaling pathway measured by Nrf2-dependant transcriptional activity (AID 720636; active = well fitted curve in the direction sought with a large enough effect in the repeat runs; an effect the other way counts as inactive or inconclusive;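 also: HepG2 cells with an ARE-driven luciferase reporter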)
How it was run: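 Cells: ARE-luc HepG2 with Nrf2-responsive luciferase. Medium contained 1% dialyzed FBS. Compound exposure lasted 16 hr at 37 C and 5% CO2, followed by ONE-Glo luciferase detection.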

[20] = qHTS assay for small molecule antagonists of the retinoid-related orphan receptor gamma (ROR-gamma) signaling pathway - cell viability counter screen (AID 720652; active = well fitted curve in the direction sought with a large enough effect in the repeat runs; an effect the other way counts as inactive or inconclusive;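 also: compound exposure lasted 16 hr before ATP read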)
How it was run: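 Luminescence from CellTiter-Glo after 30 min at room temperature reported cellular ATP as the cytotoxicity measure. Cells were the CHO reporter line with doxycycline-induced ROR-gamma expression, exposed to compound for 16 hr at 37 C.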

Chain of Retinoic acid receptor RXR-alpha (Homo sapiens) (P19793 whole entry, looked up): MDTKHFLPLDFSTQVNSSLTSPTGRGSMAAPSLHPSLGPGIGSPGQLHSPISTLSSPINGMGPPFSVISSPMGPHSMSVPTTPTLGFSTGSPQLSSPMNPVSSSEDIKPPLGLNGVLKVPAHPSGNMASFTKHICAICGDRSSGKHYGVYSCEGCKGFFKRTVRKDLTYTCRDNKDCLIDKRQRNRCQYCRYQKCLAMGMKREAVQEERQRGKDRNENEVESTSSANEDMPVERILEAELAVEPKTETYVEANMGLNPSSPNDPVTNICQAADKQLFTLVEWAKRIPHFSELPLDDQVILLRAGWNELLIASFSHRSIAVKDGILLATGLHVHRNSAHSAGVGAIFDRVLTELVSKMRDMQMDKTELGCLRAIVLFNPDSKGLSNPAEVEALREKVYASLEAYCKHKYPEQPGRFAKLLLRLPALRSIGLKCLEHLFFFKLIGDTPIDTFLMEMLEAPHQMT

[O-][Cl+2]([O-])O
Potency [1]: inactive
Potency [2]: inactive
outcome [3]: inactive
Potency [4]: inactive
outcome [5]: inactive
Potency [6]: inactive
Potency [7]: inactive
Potency [8]: inactive
Potency [9]: inactive
Potency [10]: inactive
Potency [11]: inactive
Potency [12]: inactive
Potency [13]: inactive
Potency [14]: inactive
max response [15]: 6.62%
outcome [16]: inactive
max response [17]: -3.35%
max response [18]: -4.77% (inactive)
Potency [19]: inactive
Potency [20]: inactive

CC(=O)NNc1ccccc1
Potency [1]: inactive
Potency [2]: inactive
outcome [3]: inactive
Potency [4]: inactive
outcome [5]: inactive
Potency [6]: inactive
Potency [7]: inactive
Potency [8]: inactive
Potency [9]: inactive
Potency [10]: inactive
Potency [11]: inactive
Potency [12]: inactive
Potency [13]: inactive
Potency [14]: inactive
max response [17]: -2.14%
max response [18]: -22.9% (inactive)
Potency [19]: inactive
Potency [20]: inactive

ClCc1ccccc1
Potency [1]: inactive
Potency [2]: inactive
outcome [3]: inactive
Potency [4]: inactive
outcome [5]: inactive
Potency [6]: inactive
Potency [7]: inactive
Potency [8]: inactive
Potency [9]: inactive
Potency [10]: inactive
Potency [11]: inactive
Potency [12]: inactive
Potency [13]: inactive
Potency [14]: inactive
max response [15]: -0.901%
outcome [16]: inactive
max response [17]: -2.86%
max response [18]: 6.84% (inactive)
Potency [19]: inactive
Potency [20]: inactive

ClC(Cl)c1ccccc1
Potency [1]: inactive
Potency [2]: inactive
outcome [3]: inactive
Potency [4]: inactive
outcome [5]: inactive
Potency [6]: inactive
Potency [7]: inactive
Potency [8]: inactive
Potency [9]: inactive
Potency [10]: inactive
Potency [11]: inactive
Potency [12]: inactive
Potency [13]: inactive
Potency [14]: inactive
max response [15]: 1.37%
outcome [16]: inactive
max response [17]: 4.33%
max response [18]: 0.971% (inactive)
Potency [19]: inactive
Potency [20]: inactive

Cc1ccc(N)cc1Cl
Potency [1]: inactive
Potency [2]: inactive
outcome [3]: inactive
Potency [4]: inactive
outcome [5]: inactive
Potency [6]: inactive
Potency [7]: inactive
Potency [8]: inactive
Potency [9]: inactive
Potency [10]: inactive
Potency [11]: inactive
Potency [12]: inactive
Potency [13]: inactive
Potency [14]: inactive
max response [15]: -18.1%
outcome [16]: inactive
max response [17]: -6.83%
max response [18]: -11.5% (inactive)
Potency [19]: inactive
Potency [20]: inactive

Clc1ccccc1
Potency [1]: inactive
Potency [2]: inactive
outcome [3]: inactive
Potency [4]: inactive
outcome [5]: inactive
Potency [6]: inactive
Potency [7]: inactive
Potency [8]: inactive
Potency [9]: inactive
Potency [10]: inactive
Potency [11]: inactive
Potency [12]: inactive
Potency [13]: inactive
Potency [14]: inactive
max response [15]: -8.37%
outcome [16]: inactive
max response [17]: -7.38%
max response [18]: -2.2% (inactive)
Potency [19]: inactive
Potency [20]: inactive

CC(C)CC(C)N (stereo not given)
Potency [1]: inactive
Potency [2]: inactive
outcome [3]: inactive
Potency [4]: inactive
outcome [5]: inactive
Potency [6]: inactive
Potency [7]: inactive
Potency [8]: inactive
Potency [9]: inactive
Potency [10]: inactive
Potency [11]: inactive
Potency [12]: inactive
Potency [13]: inactive
Potency [14]: inactive
max response [15]: -12.2%
outcome [16]: inactive
max response [17]: -2.75%
max response [18]: 1.28% (inactive)
Potency [19]: inactive
Potency [20]: inactive

CCCCCc1cc(O)cc(O)c1
Potency [1]: inactive
Potency [2]: inactive
outcome [3]: inactive
Potency [4]: inactive
outcome [5]: inactive
Potency [6]: inactive
Potency [8]: inactive
Potency [9]: inactive
Potency [10]: inactive
Potency [11]: inactive
Potency [12]: inactive
Potency [13]: inactive
Potency [14]: inactive
max response [15]: 0.917%
outcome [16]: inactive
max response [17]: -2.02%
max response [18]: -16.8% (inactive)
Potency [19]: inactive

Cc1ccc([N+](=O)[O-])cc1
Potency [1]: inactive
Potency [2]: inactive
outcome [3]: inactive
Potency [4]: inactive
outcome [5]: inactive
Potency [6]: inactive
Potency [7]: inactive
Potency [8]: inactive
Potency [9]: inactive
Potency [10]: inactive
Potency [11]: inactive
Potency [12]: inactive
Potency [13]: inactive
Potency [14]: inactive
max response [15]: -18.4%
outcome [16]: inactive
max response [17]: 1.21%
max response [18]: 4.07% (inactive)
Potency [19]: inactive
Potency [20]: inactive

Cc1ccc2c(C)cccc2c1
Potency [1]: inactive
Potency [2]: inactive
outcome [3]: inactive
Potency [4]: inactive
outcome [5]: inactive
Potency [6]: inactive
Potency [7]: inactive
Potency [8]: inactive
Potency [9]: inactive
Potency [10]: inactive
Potency [11]: inactive
Potency [12]: inactive
Potency [13]: inactive
Potency [14]: inactive
max response [15]: -13.5%
outcome [16]: inactive
max response [17]: 4.96%
max response [18]: 4.66% (inactive)
Potency [19]: inactive
Potency [20]: inactive

Nc1ccc(-c2ccccc2)cc1
Potency [1]: inactive
Potency [2]: inactive
outcome [3]: inactive
Potency [4]: inactive
outcome [5]: inactive
Potency [6]: inactive
Potency [7]: inactive
Potency [8]: inactive
Potency [9]: inactive
Potency [10]: inactive
Potency [11]: inactive
Potency [12]: inactive
Potency [13]: inactive
Potency [14]: inactive
max response [15]: 9.85%
outcome [16]: inactive
max response [17]: -4.26%
max response [18]: -7.2% (inactive)
Potency [20]: inactive

N#CCc1ccccc1
Potency [1]: inactive
Potency [2]: inactive
outcome [3]: inactive
Potency [4]: inactive
outcome [5]: inactive
Potency [6]: inactive
Potency [7]: inactive
Potency [8]: inactive
Potency [9]: inactive
Potency [10]: inactive
Potency [11]: inactive
Potency [12]: inactive
Potency [13]: inactive
Potency [14]: inactive
max response [15]: -3.72%
outcome [16]: inactive
max response [17]: -0.865%
max response [18]: 20.3% (inactive)
Potency [19]: inactive
Potency [20]: inactive

S=c1[nH]c2ccccc2[nH]1
Potency [1]: inactive
Potency [2]: inactive
outcome [3]: inactive
Potency [4]: inactive
outcome [5]: inactive
Potency [6]: inactive
Potency [7]: inactive
Potency [8]: inactive
Potency [9]: inactive
Potency [10]: inactive
Potency [11]: inactive
Potency [12]: inactive
Potency [13]: inactive
Potency [14]: inactive
max response [15]: 8.12%
outcome [16]: inactive
max response [17]: -17.8%
max response [18]: 5.37% (inactive)
Potency [19]: inactive
Potency [20]: inactive

Nc1cccc2ccccc12
Potency [1]: inactive
Potency [2]: inactive
outcome [3]: inactive
outcome [5]: inactive
Potency [6]: inactive
Potency [7]: inactive
Potency [9]: inactive
Potency [10]: 39.8 µM (active)
Potency [11]: inactive
Potency [12]: inactive
Potency [13]: inactive
Potency [14]: inactive
max response [17]: -8.8%
max response [18]: -9% (inactive)
Potency [20]: inactive

CCCCCCCCCCCCCl
Potency [1]: inactive
Potency [2]: inactive
outcome [3]: inactive
Potency [4]: inactive
outcome [5]: inactive
Potency [6]: inactive
Potency [7]: inactive
Potency [8]: inactive
Potency [9]: inactive
Potency [10]: inactive
Potency [11]: inactive
Potency [12]: inactive
Potency [13]: inactive
Potency [14]: inactive
max response [15]: -9.69%
outcome [16]: inactive
max response [17]: -8.5%
max response [18]: -4.83% (inactive)
Potency [19]: inactive
Potency [20]: inactive
